Experimental findings from ChEMBL document CHEMBL3988442, “University of Dundee, Small-Polar-MMV Screening Library” (2021) are described below.

For some of these results: Entries with a potency or affinity are not part of this list.

Design in all cases: scale not given: direction of the effect not stated beside the values
Assay [1] addresses Protein translocase subunit SecA (Escherichia coli (strain K12)) (UniProt P10408). Nature of the assay: Assay to Identify E. coli SecA ATPase Inhibitors. The class given is functional. The note with it: 30 µM.
The target of assay [2] is T1, Ubiquitin-activating enzyme e1, putative (Leishmania donovani (strain BPK282A1)) (UniProt E9BSI1).
T1 sequence (whole entry): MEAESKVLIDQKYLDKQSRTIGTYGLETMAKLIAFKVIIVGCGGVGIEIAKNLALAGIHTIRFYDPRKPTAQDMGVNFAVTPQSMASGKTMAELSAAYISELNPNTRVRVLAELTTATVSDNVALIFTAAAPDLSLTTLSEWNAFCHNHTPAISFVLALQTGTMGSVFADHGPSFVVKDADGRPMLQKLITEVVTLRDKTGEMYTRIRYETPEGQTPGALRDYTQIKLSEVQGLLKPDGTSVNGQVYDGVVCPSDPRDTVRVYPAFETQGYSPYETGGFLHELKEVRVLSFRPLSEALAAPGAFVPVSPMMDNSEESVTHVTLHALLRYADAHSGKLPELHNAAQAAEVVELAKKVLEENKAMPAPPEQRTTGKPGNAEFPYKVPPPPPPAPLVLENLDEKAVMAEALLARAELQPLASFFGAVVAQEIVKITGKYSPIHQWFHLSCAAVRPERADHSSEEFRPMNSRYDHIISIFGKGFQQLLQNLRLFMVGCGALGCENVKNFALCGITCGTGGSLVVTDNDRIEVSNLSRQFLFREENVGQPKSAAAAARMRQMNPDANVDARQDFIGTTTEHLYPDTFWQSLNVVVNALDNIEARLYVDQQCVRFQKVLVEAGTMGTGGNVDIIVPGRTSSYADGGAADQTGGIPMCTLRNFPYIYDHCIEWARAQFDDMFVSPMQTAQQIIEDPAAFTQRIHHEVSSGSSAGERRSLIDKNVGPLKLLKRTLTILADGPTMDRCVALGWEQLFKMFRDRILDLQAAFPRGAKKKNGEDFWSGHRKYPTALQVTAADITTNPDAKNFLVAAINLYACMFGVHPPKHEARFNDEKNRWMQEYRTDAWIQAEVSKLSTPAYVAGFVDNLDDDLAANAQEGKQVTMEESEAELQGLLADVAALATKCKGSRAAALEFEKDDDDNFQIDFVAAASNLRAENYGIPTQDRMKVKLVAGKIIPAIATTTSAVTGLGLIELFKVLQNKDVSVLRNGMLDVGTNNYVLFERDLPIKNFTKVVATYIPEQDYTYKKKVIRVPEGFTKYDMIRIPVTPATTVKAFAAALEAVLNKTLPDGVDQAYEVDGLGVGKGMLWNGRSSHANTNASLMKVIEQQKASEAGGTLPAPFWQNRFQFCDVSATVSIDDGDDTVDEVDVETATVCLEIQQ
Description: Leishmania donovani Ubiquitin Activating Enzyme (LdE1). Type of assay: functional. The note with it: 30 µM.

The target in assay [3] is AMP-activated protein kinase, AMPK (Homo sapiens) (UniProt P54646+O43741+P54619+Q9UGJ0+Q9Y478+Q13131+Q9UGI9). Description: AMP-dependent Kinase enzyme assay. An in vitro enzyme assay that detects ADP turnover that is directly proportional to AMPK activity. This uses naive AMPK that is activated during the assay with MK-8722. Type of assay: functional. The note with it: 30 µM.

For assay [4], the target named is Sialic acid-binding Ig-like lectin 9 (Homo sapiens) (UniProt Q9Y336). Nature of the assay: Hs-Siglec9 ALPHAscreen SOP 20170721. The note with it: 10 µM. (In general: Bead proximity is the source of the signal in Alpha formats.)
For assay [5], the system named is Trypanosoma cruzi. Description: Trypanosoma cruzi phosphomannomutase and mannose-1-phosphate guanylyltransferase assay. The class given is functional. The note with it: 10 µM.
Assay [6] addresses T2, Arginase-2, mitochondrial (Homo sapiens) (UniProt P78540).
T2 sequence (whole entry): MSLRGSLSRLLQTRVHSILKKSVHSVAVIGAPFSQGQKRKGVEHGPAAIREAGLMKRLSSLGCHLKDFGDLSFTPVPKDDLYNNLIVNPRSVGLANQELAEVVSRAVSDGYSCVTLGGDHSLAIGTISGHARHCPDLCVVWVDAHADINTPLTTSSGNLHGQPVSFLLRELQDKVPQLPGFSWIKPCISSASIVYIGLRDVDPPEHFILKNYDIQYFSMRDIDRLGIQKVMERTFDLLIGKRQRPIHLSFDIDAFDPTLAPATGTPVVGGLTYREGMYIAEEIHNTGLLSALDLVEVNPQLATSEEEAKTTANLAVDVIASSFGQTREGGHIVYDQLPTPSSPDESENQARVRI
Description: in vitro enzyme assay to detect the production of urea directly proportional to the activity of Arginase II. Further: in the data most compounds retested in dose-response had high values. The class given is functional. The conditions noted are these: 33.3 µM.

The target of assay [7] is T3, Proteasome subunit beta (Trypanosoma cruzi) (UniProt O96673).
T3 sequence (whole entry): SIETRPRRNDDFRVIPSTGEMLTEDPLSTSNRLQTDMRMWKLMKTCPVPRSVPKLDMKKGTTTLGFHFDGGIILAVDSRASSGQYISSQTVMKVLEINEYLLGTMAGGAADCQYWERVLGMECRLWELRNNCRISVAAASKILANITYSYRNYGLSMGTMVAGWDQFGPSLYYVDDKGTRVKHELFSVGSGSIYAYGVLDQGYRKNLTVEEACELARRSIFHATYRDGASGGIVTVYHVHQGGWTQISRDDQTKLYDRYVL
Nature of the assay: Trypanosoma cruzi proteasome chymotrypsin-like activity (TcProtChymo) assay. Further: in the data most compounds retested in dose-response had high values. Type of assay: functional. The conditions noted are these: 9.37 µM.

The species entered for assay [8] is Homo sapiens. Description: To identify inhibition of the IFN signalling (Jak-Stat) pathway via expression of an eGFP reporter gene under the control of an IFN-stimulated response element (ISRE) containing MxA promoter. Type of assay: functional. The conditions noted are these: 30 µM. A general note: Reporter assays use an easily measured gene product as a stand-in for the process of interest.

Assay [9] has as its target T4, Tyrosyl-tRNA synthetase, putative (Trypanosoma cruzi (strain CL Brener)) (UniProt Q4DSP6).
T4 sequence (whole entry): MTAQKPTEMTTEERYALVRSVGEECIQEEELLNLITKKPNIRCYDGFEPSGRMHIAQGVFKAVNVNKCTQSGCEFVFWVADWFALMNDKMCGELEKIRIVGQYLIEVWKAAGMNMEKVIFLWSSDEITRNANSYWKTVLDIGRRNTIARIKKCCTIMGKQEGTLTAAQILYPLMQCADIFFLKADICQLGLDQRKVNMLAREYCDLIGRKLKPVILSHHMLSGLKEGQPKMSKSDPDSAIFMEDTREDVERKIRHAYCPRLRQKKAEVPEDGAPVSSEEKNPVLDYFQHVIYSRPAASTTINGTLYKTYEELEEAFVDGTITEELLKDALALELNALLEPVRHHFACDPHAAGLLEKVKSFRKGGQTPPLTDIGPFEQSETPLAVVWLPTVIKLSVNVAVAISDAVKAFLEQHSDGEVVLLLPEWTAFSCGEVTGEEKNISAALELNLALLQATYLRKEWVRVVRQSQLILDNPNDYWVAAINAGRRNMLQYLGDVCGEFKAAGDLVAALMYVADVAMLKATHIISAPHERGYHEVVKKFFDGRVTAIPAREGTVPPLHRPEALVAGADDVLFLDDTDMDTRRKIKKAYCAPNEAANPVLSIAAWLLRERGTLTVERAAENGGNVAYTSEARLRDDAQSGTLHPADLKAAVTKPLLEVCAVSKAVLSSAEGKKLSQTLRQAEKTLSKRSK
Nature of the assay: Trypanosoma cruzi tyrosyl tRNA synthetase (TcYRS) _High Tyrosine SOP. Further: in the data most compounds retested in dose-response had high values. The conditions noted are these: 30 µM. Type of assay: functional.

Assay [10] deals with T4, Tyrosyl-tRNA synthetase, putative (Trypanosoma cruzi (strain CL Brener)). Nature of the assay: Trypanosoma cruzi tyrosyl tRNA synthetase (TcYRS) SOP. The class given is functional. The conditions noted are these: 30 µM.
Assay [11] concerns the target Chromo domain-containing protein 1 (Saccharomyces cerevisiae (strain ATCC 204508 / S288c) (Baker's yeast)) (UniProt P32657). Nature of the assay: ScCHD-1 Enzyme Inhibition Assay. Further: in the data most compounds retested in dose-response had high values. The conditions noted are these: 30 µM. Type of assay: functional.

Protein translocase subunit SecA (Escherichia coli (strain K12)), sequence (P10408 whole entry): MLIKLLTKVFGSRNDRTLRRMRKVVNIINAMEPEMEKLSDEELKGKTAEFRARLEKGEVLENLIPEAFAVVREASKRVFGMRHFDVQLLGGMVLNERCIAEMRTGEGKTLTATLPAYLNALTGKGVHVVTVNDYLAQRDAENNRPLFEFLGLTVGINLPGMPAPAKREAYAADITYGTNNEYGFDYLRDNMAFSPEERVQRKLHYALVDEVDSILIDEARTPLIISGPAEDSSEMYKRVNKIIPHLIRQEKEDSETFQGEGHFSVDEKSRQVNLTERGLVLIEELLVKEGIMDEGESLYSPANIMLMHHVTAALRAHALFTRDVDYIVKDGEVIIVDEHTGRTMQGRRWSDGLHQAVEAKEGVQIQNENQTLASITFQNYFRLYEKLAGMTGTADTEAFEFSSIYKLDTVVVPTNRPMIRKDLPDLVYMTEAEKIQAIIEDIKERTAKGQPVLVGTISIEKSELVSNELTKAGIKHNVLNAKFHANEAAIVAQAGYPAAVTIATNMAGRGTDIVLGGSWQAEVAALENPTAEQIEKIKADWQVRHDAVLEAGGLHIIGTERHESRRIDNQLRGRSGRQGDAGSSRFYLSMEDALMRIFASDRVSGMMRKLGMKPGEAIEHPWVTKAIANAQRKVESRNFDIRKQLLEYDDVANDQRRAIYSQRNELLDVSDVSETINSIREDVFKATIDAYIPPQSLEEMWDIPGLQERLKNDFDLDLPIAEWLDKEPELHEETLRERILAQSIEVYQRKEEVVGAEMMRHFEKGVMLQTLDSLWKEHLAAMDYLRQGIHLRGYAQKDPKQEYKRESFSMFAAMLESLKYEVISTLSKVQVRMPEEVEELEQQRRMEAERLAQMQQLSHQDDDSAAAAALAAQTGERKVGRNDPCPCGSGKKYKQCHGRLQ
Chromo domain-containing protein 1 (Saccharomyces cerevisiae (strain ATCC 204508 / S288c) (Baker's yeast)), sequence (P32657 whole entry, the tested form may be a part): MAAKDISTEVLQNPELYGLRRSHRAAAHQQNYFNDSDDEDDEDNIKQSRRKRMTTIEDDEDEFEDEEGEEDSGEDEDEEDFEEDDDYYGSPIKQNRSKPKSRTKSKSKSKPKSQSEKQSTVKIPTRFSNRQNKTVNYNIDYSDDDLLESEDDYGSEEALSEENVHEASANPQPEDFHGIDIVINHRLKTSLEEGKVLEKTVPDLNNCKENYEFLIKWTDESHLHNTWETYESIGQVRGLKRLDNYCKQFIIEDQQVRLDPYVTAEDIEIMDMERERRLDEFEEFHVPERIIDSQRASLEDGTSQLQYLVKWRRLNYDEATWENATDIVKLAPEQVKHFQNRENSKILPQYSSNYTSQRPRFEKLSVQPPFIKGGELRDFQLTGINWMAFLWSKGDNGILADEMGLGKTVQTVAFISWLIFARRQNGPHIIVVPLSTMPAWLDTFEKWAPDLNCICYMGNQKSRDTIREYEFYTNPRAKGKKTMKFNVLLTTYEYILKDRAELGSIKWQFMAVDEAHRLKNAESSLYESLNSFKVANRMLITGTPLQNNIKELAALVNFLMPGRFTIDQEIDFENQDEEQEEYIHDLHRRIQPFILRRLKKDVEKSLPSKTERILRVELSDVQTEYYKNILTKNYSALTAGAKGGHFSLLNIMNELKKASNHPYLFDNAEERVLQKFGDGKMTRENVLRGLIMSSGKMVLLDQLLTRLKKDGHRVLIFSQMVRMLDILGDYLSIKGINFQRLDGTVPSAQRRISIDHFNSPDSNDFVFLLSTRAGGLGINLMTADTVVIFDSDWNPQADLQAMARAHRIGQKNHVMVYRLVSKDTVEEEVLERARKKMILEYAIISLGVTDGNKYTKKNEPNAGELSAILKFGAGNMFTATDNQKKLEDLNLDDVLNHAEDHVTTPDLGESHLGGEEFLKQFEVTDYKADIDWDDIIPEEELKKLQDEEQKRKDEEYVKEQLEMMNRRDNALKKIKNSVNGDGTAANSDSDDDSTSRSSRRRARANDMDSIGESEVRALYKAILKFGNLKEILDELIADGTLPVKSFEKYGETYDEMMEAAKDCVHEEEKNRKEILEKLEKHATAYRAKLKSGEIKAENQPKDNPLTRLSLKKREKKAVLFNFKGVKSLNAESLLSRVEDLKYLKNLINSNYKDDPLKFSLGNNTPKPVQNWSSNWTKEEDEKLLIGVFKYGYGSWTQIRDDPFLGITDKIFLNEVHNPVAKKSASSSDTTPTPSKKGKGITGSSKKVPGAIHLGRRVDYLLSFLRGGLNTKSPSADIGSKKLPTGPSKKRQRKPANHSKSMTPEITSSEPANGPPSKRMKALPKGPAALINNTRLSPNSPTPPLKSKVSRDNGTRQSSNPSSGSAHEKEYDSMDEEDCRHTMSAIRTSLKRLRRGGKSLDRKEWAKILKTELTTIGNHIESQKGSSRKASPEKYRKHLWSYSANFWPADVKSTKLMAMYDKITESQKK
Sialic acid-binding Ig-like lectin 9 (Homo sapiens), sequence (Q9Y336 whole entry): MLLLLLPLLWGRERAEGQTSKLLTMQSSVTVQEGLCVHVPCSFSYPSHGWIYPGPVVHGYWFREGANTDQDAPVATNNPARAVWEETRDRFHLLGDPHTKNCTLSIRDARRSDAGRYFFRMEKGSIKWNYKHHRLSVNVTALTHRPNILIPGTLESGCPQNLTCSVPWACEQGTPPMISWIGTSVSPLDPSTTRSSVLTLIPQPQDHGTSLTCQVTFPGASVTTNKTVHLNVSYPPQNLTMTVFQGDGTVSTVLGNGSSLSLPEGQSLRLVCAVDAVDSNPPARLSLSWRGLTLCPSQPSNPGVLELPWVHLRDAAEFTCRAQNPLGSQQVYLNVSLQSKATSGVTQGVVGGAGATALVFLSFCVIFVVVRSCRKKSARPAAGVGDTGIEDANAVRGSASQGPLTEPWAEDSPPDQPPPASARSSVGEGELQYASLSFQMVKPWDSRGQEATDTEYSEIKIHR

Regarding `Cn1cnc2c1CCN(Cc1nc(-c3ccsc3)no1)C2`, the Percent Effect in [1] is -6.98%; in assay [2], 18.9%; in [3], -7.09%; in assay [4], 15.8%; in [5], 10.7%; in [6], -3.14%. The Percent Effect in assay [7] was 5.57%; in assay [8] it was 2.25%; in [9] it was 7.92%; in assay [10], 25.6%; in assay [11], -9.67%.
Regarding `Cc1nn(C)c(N2CCOCC2)c1CNCc1ccnc(N(C)C)c1`, the Percent Effect in assay [1] was -1.81%; in assay [2], 10.4%; in [3] it was -5.9%; in assay [4], -0.165%; in assay [5] it was -2.64%; in assay [6] it was 0.21%. The Percent Effect in assay [7] was 10.6%; in assay [8] it was 25.3%; in assay [9] it was 3.81%; in [10], 14.1%; in assay [11], -2.85%.
As for `O=C(CCc1nc2cccnc2[nH]1)NCc1cccnc1`, the Percent Effect in assay [1] was -3.19%; in [2], 25.3%; in assay [3] it was -5.37%; in assay [4], 0.97%; in [5] it was 3.34%; in [6], -0.88%. In addition, the Percent Effect was 15.5% in [7]; 9.81% in assay [8]; 8.47% in assay [9]; 15.4% in [10]; -10.2% in assay [11].
In the case of `Cc1n[nH]c(C)c1C1CCCN1C(=O)NCC(=O)NC(C)(C)C` (stereo unspecified), the Percent Effect in [1] is -4.22%; in assay [2], 0%; in assay [3], 26.9%; in assay [4], 3.62%; in [5], -6.86%; in [6] it was 2.27%. The Percent Effect in [7] is 3.9%; in [8], 0.328%; in [9], 1.07%; in assay [10], 2.5%; in [11], -0.359%.
On to `OCC1CCCN1c1cc(N2CCc3ccccc3C2)ncn1` (stereo unspecified), for which the Percent Effect was -5.73% in assay [1]; 5.2% in assay [2]; -4.03% in [3]; -9.93% in [4]; 8.13% in assay [5]; -6.95% in assay [6]. For the same compound, the Percent Effect is 7.84% in [7]; -3.87% in [8]; 3.81% in [9]; 14.1% in assay [10]; -20.3% in assay [11].
Regarding `O=C(NCCCO)C1CC(=O)N(c2n[nH]c3cccc(F)c23)C1` (stereo unspecified), the Percent Effect was 0.204% in [1]; 17.3% in assay [2]; -5.17% in assay [3]; -2.48% in [4]; 1.57% in assay [5]; -12.2% in assay [6]. For the same compound, the Percent Effect in [7] was 10.5%; in assay [8] it was 2.36%; in assay [9], 5.29%; in assay [10], 15.4%; in assay [11], -14.8%.
Take `CNS(=O)(=O)c1cccc(C(C)NCc2nccn2C(C)C)c1` (stereo unspecified): the Percent Effect in [1] is -0.324%; in [2], 13.5%; in [3], -9.13%; in [4], -6.24%; in assay [5], -0.781%; in [6], 16.2%. The Percent Effect in [7] was determined as 16.3%; in assay [8], 10.9%; in assay [9], 10.9%; in assay [10], 15.8%; in [11], 2.31%.
With `O=C(Nc1cnccn1)[C@H]1COC[C@H]2CN(C3CCCC3)C[C@H]21`, the Percent Effect in assay [1] is -0.257%; in assay [2], 2.7%; in assay [3] it was -0.6%; in assay [4], 0.701%; in assay [5], 4.88%; in assay [6] it was 2.92%. For the same compound, the Percent Effect in assay [7] is -0.0845%; in assay [8], -10.3%; in assay [9], 3.96%; in assay [10], -1.22%; in assay [11], -1.78%.
For the compound `COCC(NC(=O)c1cc[nH]n1)c1cccc(C(F)(F)F)c1` (stereo unspecified), the Percent Effect in [1] is -5.2%; in assay [2] it was 16.4%; in [3], -2.13%; in assay [4], 16%; in assay [5], 3.92%; in [6] it was 0.455%. For the same compound, the Percent Effect in assay [7] is 6.03%; in [8], 15.4%; in assay [9] it was 4.3%; in assay [10] it was 7.5%; in assay [11] it was -5.07%.
Consider `Cc1nc2c(c(C)c1CC(=O)Nc1ccc(Cl)cc1)c(=O)[nH]n2C`, for which the Percent Effect in assay [1] was -8.55%; in assay [2], 10.7%; in assay [3], -2.37%; in assay [4], 20.4%; in [5], 5.36%; in assay [6] it was 6.77%. The Percent Effect in assay [7] is 6.97%; in assay [8] it was 11.7%; in assay [9] it was 3.83%; in [10] it was 13.6%; in [11] it was 3.39%.
Consider `COC(=O)CNC(=O)CSCc1nc(O)c2c(C)c(C)sc2n1`, for which the Percent Effect in [1] is -1.31%; in assay [2], -6.67%; in [3] it was 14.7%; in assay [4] it was 4.89%; in [5] it was -3.93%; in assay [6], 3.7%. Further, the Percent Effect in assay [7] is 9.8%; in assay [8], -3.69%; in [9], 3.17%; in assay [10] it was 0%; in assay [11], -4.91%.
